According to ChEMBL document CHEMBL3988442, “University of Dundee, Small-Polar-MMV Screening Library” (2021):
For part of these data: Potency and affinity values are given separately.

Legend:
Set-up in all cases: scale not given: direction of the effect not stated beside the values
[1] = target: Protein translocase subunit SecA (Escherichia coli (strain K12)) (UniProt P10408); experiment: Assay to Identify E. coli SecA ATPase Inhibitors; type: functional; details: 30 µM
[2] = target: T1, Ubiquitin-activating enzyme e1, putative (Leishmania donovani (strain BPK282A1)) (UniProt E9BSI1); experiment: Leishmania donovani Ubiquitin Activating Enzyme (LdE1); type: functional; details: 30 µM
T1 sequence (whole entry): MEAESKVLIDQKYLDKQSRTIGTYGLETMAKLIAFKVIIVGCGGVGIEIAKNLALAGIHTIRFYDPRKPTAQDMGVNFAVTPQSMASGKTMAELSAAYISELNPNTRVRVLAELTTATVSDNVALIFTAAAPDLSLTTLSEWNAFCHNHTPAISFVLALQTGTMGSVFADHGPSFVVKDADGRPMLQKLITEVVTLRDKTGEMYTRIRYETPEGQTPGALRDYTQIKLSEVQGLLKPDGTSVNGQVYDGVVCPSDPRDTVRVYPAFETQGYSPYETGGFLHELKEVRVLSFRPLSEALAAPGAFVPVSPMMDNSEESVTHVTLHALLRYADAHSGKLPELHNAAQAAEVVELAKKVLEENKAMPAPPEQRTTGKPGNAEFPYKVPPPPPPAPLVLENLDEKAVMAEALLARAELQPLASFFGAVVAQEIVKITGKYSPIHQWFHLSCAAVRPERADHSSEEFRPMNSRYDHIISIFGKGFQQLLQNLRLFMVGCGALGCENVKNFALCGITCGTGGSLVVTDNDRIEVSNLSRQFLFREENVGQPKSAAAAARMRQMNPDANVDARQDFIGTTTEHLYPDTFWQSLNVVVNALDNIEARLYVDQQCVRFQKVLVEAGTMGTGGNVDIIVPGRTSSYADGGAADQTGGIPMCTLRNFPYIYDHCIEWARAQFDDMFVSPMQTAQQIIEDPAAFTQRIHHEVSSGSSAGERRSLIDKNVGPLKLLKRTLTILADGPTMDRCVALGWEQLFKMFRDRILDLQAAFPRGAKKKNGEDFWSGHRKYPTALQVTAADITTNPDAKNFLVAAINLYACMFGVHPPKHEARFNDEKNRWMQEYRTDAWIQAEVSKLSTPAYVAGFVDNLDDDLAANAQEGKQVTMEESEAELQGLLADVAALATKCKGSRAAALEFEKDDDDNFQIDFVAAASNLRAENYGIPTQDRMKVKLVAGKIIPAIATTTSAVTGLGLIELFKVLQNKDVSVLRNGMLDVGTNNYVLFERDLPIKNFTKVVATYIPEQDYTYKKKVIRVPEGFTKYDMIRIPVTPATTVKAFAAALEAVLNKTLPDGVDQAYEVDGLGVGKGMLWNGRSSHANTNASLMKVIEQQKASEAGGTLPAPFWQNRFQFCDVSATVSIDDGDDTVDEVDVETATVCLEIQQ

[3] = target: Sialic acid-binding Ig-like lectin 9 (Homo sapiens) (UniProt Q9Y336); experiment: Hs-Siglec9 ALPHAscreen SOP 20170721; details: 10 µM
Trypanosoma cruzi = experiment: Trypanosoma cruzi phosphomannomutase and mannose-1-phosphate guanylyltransferase assay; type: functional; details: 10 µM
[4] = target: T2, Arginase-2, mitochondrial (Homo sapiens) (UniProt P78540); experiment: in vitro enzyme assay to detect the production of urea directly proportional to the activity of Arginase II; type: functional; details: 33.3 µM; note: in the data most compounds retested in dose-response had high values
T2 sequence (whole entry): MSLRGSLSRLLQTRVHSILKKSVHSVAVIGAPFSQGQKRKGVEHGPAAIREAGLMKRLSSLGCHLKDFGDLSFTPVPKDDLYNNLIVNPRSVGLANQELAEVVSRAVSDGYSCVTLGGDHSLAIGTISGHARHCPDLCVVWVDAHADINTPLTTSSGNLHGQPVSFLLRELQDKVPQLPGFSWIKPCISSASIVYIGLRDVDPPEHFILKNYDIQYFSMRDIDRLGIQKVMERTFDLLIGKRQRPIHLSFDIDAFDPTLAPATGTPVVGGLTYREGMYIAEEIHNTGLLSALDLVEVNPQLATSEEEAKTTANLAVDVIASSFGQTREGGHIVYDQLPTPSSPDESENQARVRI

[5] = target: T3, Proteasome subunit beta (Trypanosoma cruzi) (UniProt O96673); experiment: Trypanosoma cruzi proteasome chymotrypsin-like activity (TcProtChymo) assay.; note: in the data most compounds retested in dose-response had high values; type: functional; details: 9.37 µM
T3 sequence (whole entry): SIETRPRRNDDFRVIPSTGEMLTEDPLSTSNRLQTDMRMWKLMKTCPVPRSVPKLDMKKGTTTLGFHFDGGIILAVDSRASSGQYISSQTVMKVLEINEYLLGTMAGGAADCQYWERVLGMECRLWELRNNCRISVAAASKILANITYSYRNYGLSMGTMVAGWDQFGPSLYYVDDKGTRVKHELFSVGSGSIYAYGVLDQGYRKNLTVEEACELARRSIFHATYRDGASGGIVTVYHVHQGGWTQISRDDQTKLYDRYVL

Homo sapiens = species on record: Homo sapiens; experiment: To identify inhibition of the IFN signalling (Jak-Stat) pathway via expression of an eGFP reporter gene under the control of an IFN-stimulated response element (ISRE) containing MxA promoter.; type: functional; details: 30 µM
[6] = target: T4, Tyrosyl-tRNA synthetase, putative (Trypanosoma cruzi (strain CL Brener)) (UniProt Q4DSP6); experiment: Trypanosoma cruzi tyrosyl tRNA synthetase (TcYRS) _High Tyrosine SOP; type: functional; details: 30 µM; note: in the data most compounds retested in dose-response had high values
T4 sequence (whole entry): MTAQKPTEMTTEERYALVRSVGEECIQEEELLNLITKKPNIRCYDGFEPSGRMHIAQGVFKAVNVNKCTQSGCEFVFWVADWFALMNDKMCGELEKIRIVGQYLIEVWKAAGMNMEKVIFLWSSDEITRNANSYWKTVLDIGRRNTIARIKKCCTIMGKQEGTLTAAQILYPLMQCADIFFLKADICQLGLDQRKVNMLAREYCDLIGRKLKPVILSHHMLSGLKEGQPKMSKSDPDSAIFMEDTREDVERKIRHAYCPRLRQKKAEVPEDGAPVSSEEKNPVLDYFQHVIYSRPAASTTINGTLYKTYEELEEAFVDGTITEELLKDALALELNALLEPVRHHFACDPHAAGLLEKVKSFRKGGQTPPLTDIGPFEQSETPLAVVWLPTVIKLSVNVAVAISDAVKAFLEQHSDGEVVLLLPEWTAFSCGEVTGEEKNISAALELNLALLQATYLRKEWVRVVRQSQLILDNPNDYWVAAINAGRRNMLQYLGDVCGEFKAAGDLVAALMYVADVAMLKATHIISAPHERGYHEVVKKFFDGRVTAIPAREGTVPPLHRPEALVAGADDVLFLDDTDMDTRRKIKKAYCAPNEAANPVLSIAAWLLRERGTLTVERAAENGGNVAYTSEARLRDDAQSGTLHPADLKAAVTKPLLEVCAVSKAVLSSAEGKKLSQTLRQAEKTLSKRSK

[7] = target: T4, Tyrosyl-tRNA synthetase, putative (Trypanosoma cruzi (strain CL Brener)); experiment: Trypanosoma cruzi tyrosyl tRNA synthetase (TcYRS) SOP; type: functional; details: 30 µM
[8] = target: Chromo domain-containing protein 1 (Saccharomyces cerevisiae (strain ATCC 204508 / S288c) (Baker's yeast)) (UniProt P32657); experiment: ScCHD-1 Enzyme Inhibition Assay; type: functional; details: 30 µM; note: in the data most compounds retested in dose-response had high values
Chromo domain-containing protein 1 (Saccharomyces cerevisiae (strain ATCC 204508 / S288c) (Baker's yeast)), sequence (P32657 whole entry, the tested form may be a part): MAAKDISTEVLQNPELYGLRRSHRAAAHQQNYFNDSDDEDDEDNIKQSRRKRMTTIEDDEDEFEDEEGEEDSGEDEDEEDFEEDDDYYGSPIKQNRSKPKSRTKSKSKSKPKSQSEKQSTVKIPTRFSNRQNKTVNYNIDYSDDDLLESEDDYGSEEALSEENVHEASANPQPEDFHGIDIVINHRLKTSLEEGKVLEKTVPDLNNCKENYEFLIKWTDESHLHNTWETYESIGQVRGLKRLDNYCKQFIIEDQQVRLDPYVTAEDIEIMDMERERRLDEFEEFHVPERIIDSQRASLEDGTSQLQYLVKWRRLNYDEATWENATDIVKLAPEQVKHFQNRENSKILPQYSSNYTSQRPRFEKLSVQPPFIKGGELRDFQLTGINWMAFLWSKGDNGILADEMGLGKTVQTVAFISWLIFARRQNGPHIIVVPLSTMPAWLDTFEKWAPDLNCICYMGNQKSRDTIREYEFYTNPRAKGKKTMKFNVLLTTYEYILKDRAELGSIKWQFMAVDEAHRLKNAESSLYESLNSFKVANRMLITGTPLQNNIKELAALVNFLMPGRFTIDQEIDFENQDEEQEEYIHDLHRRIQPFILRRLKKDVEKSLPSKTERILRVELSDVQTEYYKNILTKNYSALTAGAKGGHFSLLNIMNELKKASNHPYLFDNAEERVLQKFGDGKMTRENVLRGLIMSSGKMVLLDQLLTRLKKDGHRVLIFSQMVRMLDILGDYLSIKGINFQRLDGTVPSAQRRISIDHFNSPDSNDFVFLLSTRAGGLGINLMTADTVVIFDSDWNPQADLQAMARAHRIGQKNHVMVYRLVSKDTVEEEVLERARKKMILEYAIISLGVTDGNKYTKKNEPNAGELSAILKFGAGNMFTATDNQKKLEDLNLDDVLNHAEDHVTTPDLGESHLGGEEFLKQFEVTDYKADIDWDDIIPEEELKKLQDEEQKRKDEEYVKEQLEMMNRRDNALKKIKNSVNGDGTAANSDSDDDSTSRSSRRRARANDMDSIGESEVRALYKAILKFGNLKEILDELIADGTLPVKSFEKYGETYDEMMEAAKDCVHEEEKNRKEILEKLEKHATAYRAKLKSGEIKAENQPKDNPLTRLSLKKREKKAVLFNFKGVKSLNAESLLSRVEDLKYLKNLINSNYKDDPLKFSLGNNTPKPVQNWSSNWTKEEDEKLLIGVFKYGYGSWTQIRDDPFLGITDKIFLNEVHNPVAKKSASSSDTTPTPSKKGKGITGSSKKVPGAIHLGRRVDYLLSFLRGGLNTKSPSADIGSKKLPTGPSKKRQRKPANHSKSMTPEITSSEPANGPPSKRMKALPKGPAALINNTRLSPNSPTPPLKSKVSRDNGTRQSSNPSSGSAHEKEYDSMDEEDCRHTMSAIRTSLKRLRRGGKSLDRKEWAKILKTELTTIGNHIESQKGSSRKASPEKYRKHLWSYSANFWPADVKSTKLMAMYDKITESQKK

Protein translocase subunit SecA (Escherichia coli (strain K12)), sequence (P10408 whole entry): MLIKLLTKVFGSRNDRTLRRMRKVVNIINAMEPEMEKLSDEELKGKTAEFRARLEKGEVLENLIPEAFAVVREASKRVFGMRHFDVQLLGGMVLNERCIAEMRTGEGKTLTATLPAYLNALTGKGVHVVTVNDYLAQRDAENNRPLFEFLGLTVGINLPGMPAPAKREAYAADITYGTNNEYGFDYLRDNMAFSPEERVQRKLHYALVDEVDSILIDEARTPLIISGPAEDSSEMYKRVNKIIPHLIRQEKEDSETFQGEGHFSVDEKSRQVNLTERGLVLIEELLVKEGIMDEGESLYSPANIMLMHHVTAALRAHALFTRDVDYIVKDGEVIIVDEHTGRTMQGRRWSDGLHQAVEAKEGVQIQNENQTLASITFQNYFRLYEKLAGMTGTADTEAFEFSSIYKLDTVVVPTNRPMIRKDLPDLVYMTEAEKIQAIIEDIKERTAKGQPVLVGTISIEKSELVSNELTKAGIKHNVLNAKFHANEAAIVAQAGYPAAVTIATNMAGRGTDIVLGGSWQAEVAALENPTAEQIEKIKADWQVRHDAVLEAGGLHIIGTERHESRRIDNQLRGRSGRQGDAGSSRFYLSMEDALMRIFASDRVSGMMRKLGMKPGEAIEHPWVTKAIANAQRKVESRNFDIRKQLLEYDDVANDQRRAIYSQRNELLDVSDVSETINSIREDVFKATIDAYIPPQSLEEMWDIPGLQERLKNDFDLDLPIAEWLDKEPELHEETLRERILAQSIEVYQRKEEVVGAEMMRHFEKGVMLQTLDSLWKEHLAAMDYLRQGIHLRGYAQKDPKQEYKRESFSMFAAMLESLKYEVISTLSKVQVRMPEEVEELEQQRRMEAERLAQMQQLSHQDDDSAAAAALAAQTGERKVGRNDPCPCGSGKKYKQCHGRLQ
Sialic acid-binding Ig-like lectin 9 (Homo sapiens), sequence (Q9Y336 whole entry): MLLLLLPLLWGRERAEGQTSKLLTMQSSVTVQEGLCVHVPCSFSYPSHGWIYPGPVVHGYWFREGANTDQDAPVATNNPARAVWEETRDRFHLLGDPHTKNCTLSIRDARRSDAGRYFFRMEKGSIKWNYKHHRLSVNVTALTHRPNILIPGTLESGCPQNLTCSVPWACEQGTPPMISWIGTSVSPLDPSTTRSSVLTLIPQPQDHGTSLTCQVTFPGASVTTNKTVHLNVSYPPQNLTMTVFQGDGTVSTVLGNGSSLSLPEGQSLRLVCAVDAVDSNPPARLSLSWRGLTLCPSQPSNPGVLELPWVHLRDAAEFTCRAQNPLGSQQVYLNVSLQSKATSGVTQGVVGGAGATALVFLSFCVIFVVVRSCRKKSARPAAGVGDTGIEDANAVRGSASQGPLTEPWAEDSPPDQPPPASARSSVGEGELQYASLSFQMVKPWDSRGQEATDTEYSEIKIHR

| SMILES | Percent Effect [1] [%] | Percent Effect [2] [%] | Percent Effect [3] [%] | Percent Effect (Trypanosoma cruzi) [%] | Percent Effect [4] [%] | Percent Effect [5] [%] | Percent Effect (Homo sapiens) [%] | Percent Effect [6] [%] | Percent Effect [7] [%] | Percent Effect [8] [%] |
| --- | --- | --- | --- | --- | --- | --- | --- | --- | --- | --- |
| O=C(c1ccc(F)cc1)N1CCC2(CCCN2CC2CC2)CC1 | -2.9 | 9.09 | -6.13 | -6.57 | 5.94 | 14 | 11.5 | 0.966 | 0 | -3.47 |
| COc1cccc(-n2nnc(C(=O)N3CCN(C)CC3C)c2C)c1 (stereo not given) | 1.69 | 25.6 | -23.9 | 6.1 | -2.46 | 13.4 | 27.9 | 3.35 | 22.9 | 12.3 |
| COCCN1CCN(Cc2cccc(OCC(N)=O)c2)CC1C (stereo not given) | -6.03 | 0 | -0.422 | -3.81 | -0.887 | -0.255 | 7.49 | 2.63 | 0 | -4.22 |
| Cn1cc(CN2CCCC23CCN(C(=O)c2cccn2C)CC3)cn1 | -1.03 | -6.49 | -3.73 | -0.876 | -2.43 | -0.441 | -15.7 | -0.526 | 0 | -0.154 |
| Cc1cccnc1CNCC1(O)CCCN(CC2CCCCC2)C1=O (stereo not given) | -6.4 | 0 | -1.52 | -2.04 | -3.85 | 3.25 | 1.47 | 7.98 | 17.1 | 0.826 |
| Cc1cc(C)n2cc(CN3CCCC3Cn3nc(C)nc3C)nc2n1 (stereo not given) | -6.31 | -2.67 | 2.66 | 3.41 | 3.1 | 10.6 | 1.56 | 16.3 | 15.4 | -6.76 |
| CCOc1ncccc1C(=O)N1CCCC(c2nccn2CCOC)C1 (stereo not given) | -8.34 | 5.41 | 1.4 | -1.26 | -3.85 | 12.2 | 9.33 | 3.72 | 12.2 | 2.21 |
| Cc1cncc(C2CCCN(Cc3cccn3C)C2)n1 (stereo not given) | -2.21 | 12 | 2.11 | -0.592 | -6.64 | 10.5 | 6.97 | 9.52 | 12.5 | -15.4 |
| COc1ccc(CN2CCC3(CC2)CCN(CC2CC2)C3=O)cc1 | -3.5 | 19.5 | 0.146 | -3.56 | 4.57 | 3.18 | 4.44 | 4.83 | 2.5 | -2.76 |
| CCn1ccnc1CN1CCN(CC(O)c2ccccc2)CC1 (stereo not given) | -1.54 | 2.56 | 2.88 | -4.79 | 4.51 | 6.91 | 10.2 | 1.44 | 6.02 | -0.452 |
| Cc1noc(C(C)C)c1C(=O)NCCN1CCCCCC1=O | 0.794 | 20.8 | 3.57 | 1.68 | 1.02 | 14.9 | -6.97 | 6.86 | 16.5 | -7.87 |
| CN(Cc1ccco1)[C@@H]1CN(Cc2ccc(F)cc2)C[C@@H]2CCCO[C@@H]21 | -5.51 | 9.09 | -4.8 | -5.16 | -6.48 | 15.4 | -5.78 | 3.68 | 12.8 | -3.55 |
| COc1c(C2CCCN2C(=O)c2cncnc2C)c(C)nn1C (stereo not given) | 0.687 | 20.8 | 0.3 | -7.46 | -3.48 | 18.8 | 21.6 | 3.92 | 9.41 | -6.48 |
| c1ccc(-n2ccc(CN3CCCC3Cn3cccn3)n2)cc1 (stereo not given) | -2.21 | -49.4 | 9.5 | -5.97 | -7.17 | 8.25 | 11.5 | 0 | -11.8 | 3.12 |
| COc1cccc(OC)c1C(=O)N1CCN(c2ccccc2F)CC1 | 0.59 | 12 | 0.141 | -4.34 | -6.2 | 12.2 | 46.4 | 0 | -5 | -24.9 |
| COc1ccc(CC(=O)N2C[C@@H]3COC[C@]3(CN(C)C)C2)cc1 | -3.95 | -42.9 | 3.29 | 3.8 | -6.07 | 1.15 | -12.9 | -26.8 | -43.6 | 1.23 |
| Cn1ccc(C(=O)NCc2cccc(N3CCCCC3=O)c2)cc1=O | 2.38 | 13 | 8.44 | -0.373 | -2.66 | 27.5 | 14.9 | 9.8 | 21.2 | -9.09 |
| Cc1ccc(C(=O)N2C[C@H]3CCC[C@@]3(COCc3cccnc3)C2)s1 | -4.31 | 6.49 | -5.03 | -4.38 | 1.22 | 15.4 | 3.36 | 5.79 | 5.13 | 5.28 |
| FC(F)(F)c1nc(NC2CCCC2)c2ccccc2n1 | 1.99 | -2.7 | -2.53 | -0.291 | 5.94 | 9.76 | 45.1 | 0.532 | -2.44 | 35 |
| Cn1cc(-c2nc(CNCCn3cccn3)cs2)cn1 | 3.44 | 10.3 | -15.7 | -6.67 | -0.41 | 16 | 32.9 | 8.13 | 13.2 | 27.9 |
| Cc1ccc(NC2CCN(C(=O)c3n[nH]c4ccccc34)CC2)nn1 | -2.85 | 5.33 | 0.786 | -5.62 | 3.55 | -2.29 | 12.2 | 3.68 | 5.13 | -6.5 |
| O=C(c1ncccn1)N1C[C@H]2CCC[C@@]2(COCc2cccnc2)C1 | -6.88 | 3.9 | -0.0107 | -1.46 | -4.45 | 10.3 | 89.1 | -2.63 | -7.69 | -1.21 |
| Cn1cc(CN2CCCC3(CCCN3S(C)(=O)=O)C2)cn1 (stereo not given) | -3.74 | 9.09 | -4.49 | -4.77 | 2.02 | 12.3 | -3.8 | 5.79 | 10.3 | 1.97 |
| CC(C)c1cc(N2CCN(c3ccc(O)cc3)CC2)n2nccc2n1 | -0.0494 | 5.41 | 0.937 | -0.873 | 5.25 | 19.7 | 0.905 | 27.1 | 34.1 | -3.77 |
